Test results as given in PubChem BioAssay (NCI).
About 79,000 compounds went through this panel and 15% of them were active in at least one assay; those are over-represented in the sample as a whole. Active and inactive are the calls of the source. Rule as the data show it: active = growth inhibition above about 70%; inactive = the rest.

Tests used:
[1] = NCI Yeast Anticancer Drug Screen. Data for the rad52 strain (AID 147);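 also: 0% = growth of vehicle-treated control cultures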; settings: S. cerevisiae rad52 mutant growth inhibition, hits give high values
Method in brief: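 Compounds are applied to a genetically defined yeast strain lacking normal DNA damage repair, and inhibition of growth is expressed relative to cultures given vehicle only.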

[2] = NCI Yeast Anticancer Drug Screen. Data for the wt1 strain (AID 149);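 also: 0% = growth of vehicle-treated wt1 cultures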; settings: S. cerevisiae wt1 strain (SPY 50644) growth inhibition, hits give high values
Method in brief: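 Compounds are added to wt1 yeast cultures. Growth is then measured. Inhibition is expressed relative to vehicle-treated controls.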

[3] = NCI Yeast Anticancer Drug Screen. Data for the rad50EPP+ strain (AID 151);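 also: 0% = growth of vehicle-treated control cultures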; settings: S. cerevisiae rad50 mutant strain, hits give high values
Method in brief: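 Compounds were applied to the rad50EPP+ yeast strain, which bears a defined DNA repair alteration, and growth inhibition was determined relative to vehicle-treated cultures.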

[4] = NCI Yeast Anticancer Drug Screen. Data for the mgt1 strain (AID 153); settings: S. cerevisiae mgt1 mutant growth inhibition, hits give high values
Method in brief: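 Strain: mgt1 yeast, one of a set carrying defined DNA damage repair or cell cycle control alterations. Compound-treated growth compared with vehicle.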

[5] = NCI Yeast Anticancer Drug Screen. Data for the rad50 strain (AID 155);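 also: 0% = growth of vehicle-only cultures of the same strain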; settings: S. cerevisiae rad50 strain growth inhibition, hits give high values
Method in brief: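 Inhibition values express reduced yeast growth in compound-treated cultures relative to vehicle-treated controls.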

[6] = NCI Yeast Anticancer Drug Screen. Data for the mec2-1 strain (AID 157); settings: S. cerevisiae mec2-1 strain, hits give high values
Method in brief: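 Strain: mec2-1 (DNA repair/cell cycle alteration). Compound exposure, then growth measured; inhibition expressed relative to vehicle.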

[7] = NCI Yeast Anticancer Drug Screen. Data for the rad14 strain (AID 159);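 also: 0% = growth of vehicle-treated control cultures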; settings: S. cerevisiae rad14 strain growth inhibition, hits give high values
Method in brief: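 A mutant yeast strain defective in DNA damage repair is treated with compound; inhibition of its growth is scored against untreated, vehicle-exposed cultures.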

[8] = NCI Yeast Anticancer Drug Screen. Data for the sgs1 mgt1 strain (AID 161);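 also: 0% = growth of cultures given vehicle only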; settings: S. cerevisiae sgs1 mgt1 strain, hits give high values
Method in brief: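 Genetically altered yeast, compound exposure, growth inhibition relative to vehicle.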

[9] = NCI Yeast Anticancer Drug Screen. Data for the CLN2oe strain (AID 163);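 also: 0% = growth of vehicle-only control cultures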; settings: S. cerevisiae CLN2oe strain, hits give high values
Method in brief: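 Growth of a genetically modified yeast strain is measured after compound exposure and compared with cultures given vehicle alone.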

[10] = NCI Yeast Anticancer Drug Screen. Data for the cln2 rad14 strain (AID 165);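 also: 0% = growth equal to vehicle treated cultures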; settings: S. cerevisiae cln2 rad14 strain, hits give high values
Method in brief: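 Compounds are applied to the cln2 rad14 yeast strain, and growth is then compared with that of vehicle-treated cultures to give inhibition.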

[11] = NCI Yeast Anticancer Drug Screen. Data for the bub3 strain (AID 167); settings: S. cerevisiae bub3 mutant strain, hits give high values
Method in brief: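 Steps: expose the mutant yeast strain to compound; grow alongside vehicle-treated cultures; measure growth; express inhibition against the vehicle cultures.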

[12] = NCI Yeast Anticancer Drug Screen. Data for the wt2 strain (AID 169);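 also: 0% = growth of vehicle-treated yeast cultures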; settings: S. cerevisiae wt2 strain growth inhibition, hits give high values
Method in brief: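 This strain belongs to a panel of yeast strains with defined genetic alterations in DNA damage repair or cell cycle control. Compounds are applied, and growth inhibition is measured against vehicle-treated cultures.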

[13] = NCI Yeast Anticancer Drug Screen. Data for the mlh1 strain (AID 171);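 also: 0% = growth of vehicle-treated control cultures of the same strain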; settings: S. cerevisiae mlh1 strain growth inhibition, hits give high values
Method in brief: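 Growth of the mutant yeast strain after compound exposure, expressed as inhibition relative to vehicle-only controls.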

[14] = NCI Yeast Anticancer Drug Screen. Data for the sgs1 strain (AID 173);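 also: 0% = growth of vehicle-only control cultures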; settings: S. cerevisiae sgs1 mutant, hits give high values
Method in brief: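 Growth of a yeast strain bearing a defined genetic alteration is measured after compound treatment. Inhibition is expressed relative to vehicle-only controls.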

[15] = NCI Yeast Anticancer Drug Screen. Data for the rad18 strain (AID 177); settings: S. cerevisiae rad18 mutant growth inhibition, hits give high values
Method in brief: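 Growth of the mutant yeast strain after compound exposure, normalised to vehicle-only cultures.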

[16] = at 5.0 µM (retest, dose inferred, filed as 0.5)
[17] = at 50.0 µM (retest, dose inferred, filed as 5.0)

Measured: growth inhibition

O=C1C2C(C(=O)N1c1ccc(OCc3ccccc3)cc1)C1c3ccccc3C2C2CCCCN21 (stereo not given)
active: [1]; at 100.0 µM 79% | [2]; at 100.0 µM 75% | [4]; at 100.0 µM 95% | [5]; at 50.0 µM 80.8% | [5]; at 100.0 µM 94% | [6]; at 100.0 µM 93% | [7]; at 100.0 µM 97% | [8]; at 50.0 µM 90.7% | [11]; at 50.0 µM 83.3% | [11]; at 100.0 µM 88% | [12]; at 100.0 µM 94% | [13]; at 100.0 µM 95% | [14]; at 100.0 µM 94% | [15]; at 100.0 µM 81%
inactive: [1]; at 1.2 µM -3% | [1]; at 3.7 µM 1% | [1]; at 11.0 µM 3% | [1]; at 33.0 µM 12% | [2]; at 1.2 µM -6% | [2]; at 3.7 µM -7% | [2]; at 11.0 µM -10% | [2]; at 33.0 µM -10% | [3]; at 1.2 µM -1% | [3]; at 3.7 µM 4% | [3]; at 11.0 µM 0% | [3]; at 33.0 µM 1% | [3]; at 100.0 µM 6% | [4]; at 1.2 µM 4% | [4]; at 3.7 µM 4% | [4]; at 11.0 µM -11% | [4]; at 33.0 µM 2% | [5]; at 1.2 µM 3% | [5]; at 3.7 µM 11% | [5]; [16] 3% | [5]; at 11.0 µM 13% | [5]; at 33.0 µM 41% | [5]; [17] 50% | [6]; at 1.2 µM -7% | [6]; at 3.7 µM -6% | [6]; [16] -5% | [6]; at 11.0 µM -6% | [6]; at 33.0 µM 2% | [6]; [17] 19% | [6]; at 50.0 µM -8.75% | [7]; at 1.2 µM -2% | [7]; at 3.7 µM 3% | [7]; at 11.0 µM 4% | [7]; at 33.0 µM 35% | [8]; [16] 1% | [8]; [17] 61% | [9]; at 1.2 µM -5% | [9]; at 3.7 µM -10% | [9]; at 11.0 µM -12% | [9]; at 33.0 µM -12% | [9]; at 100.0 µM 56% | [10]; [16] -14% | [10]; [17] -15% | [10]; at 50.0 µM 4.85% | [11]; at 1.2 µM -4% | [11]; at 3.7 µM -8% | [11]; [16] -5% | [11]; at 11.0 µM -1% | [11]; at 33.0 µM 23% | [11]; [17] 47% | [12]; at 1.2 µM -3% | [12]; at 3.7 µM -4% | [12]; at 11.0 µM -6% | [12]; at 33.0 µM 18% | [13]; at 1.2 µM 1% | [13]; at 3.7 µM 4% | [13]; at 11.0 µM 0% | [13]; at 33.0 µM 28% | [14]; at 1.2 µM -2% | [14]; at 3.7 µM -1% | [14]; at 11.0 µM -2% | [14]; at 33.0 µM 19% | [15]; at 1.2 µM -3% | [15]; at 3.7 µM 12% | [15]; at 11.0 µM 8% | [15]; at 33.0 µM 24%
